From PubChem BioAssay AID525 (The Scripps Research Institute Molecular Screening Center, 2006)
The whole screen tested about 65,000 compounds, of which about 360 (0.55%) were called active.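 The calls were made as follows: active = inhibition above the mean inhibition of all tested compounds plus 3 SD (cut at about 48% in these data); inactive = the rest.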 Only a selection was taken, and actives are over-represented in it overall.

Each compound was assayed against Steroidogenic factor 1 (Homo sapiens) (UniProt Q13285) (assay: inhibitors of human SF-1, primary screen, cell-based, CHO-K1, Gal4-SF-1 LBD, luciferase luminescence (AID 525;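 also: 0% = SF-1 transfected cells with DMSO and 100% = mock-transfected cells lacking SF-1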)). Details: CHO-K1 Gal4-SF-1 LBD luciferase reporter; at 10 µM; active compounds read high.
Sequence of Steroidogenic factor 1 (Homo sapiens) (Q13285 whole entry, looked up, the tested form may be a part): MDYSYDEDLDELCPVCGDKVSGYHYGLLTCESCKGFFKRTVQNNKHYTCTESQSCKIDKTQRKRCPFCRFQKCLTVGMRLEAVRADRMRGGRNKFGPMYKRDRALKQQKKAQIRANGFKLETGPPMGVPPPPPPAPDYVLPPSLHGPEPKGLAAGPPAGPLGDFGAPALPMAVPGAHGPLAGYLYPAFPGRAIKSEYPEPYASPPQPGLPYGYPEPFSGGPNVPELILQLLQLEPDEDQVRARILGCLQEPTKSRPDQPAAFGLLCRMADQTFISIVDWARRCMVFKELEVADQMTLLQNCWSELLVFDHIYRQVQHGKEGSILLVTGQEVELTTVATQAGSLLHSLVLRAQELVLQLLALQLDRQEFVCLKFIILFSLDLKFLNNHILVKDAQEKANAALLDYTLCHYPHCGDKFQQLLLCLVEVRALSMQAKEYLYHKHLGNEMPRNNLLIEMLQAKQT

| SMILES | inhibition |
| --- | --- |
| CC(Oc1ccc(Cl)cc1)C(=O)Nc1ncccn1 (configuration not stated) | 16% (inactive) |
| Cc1noc(/C=C/N(C)C)c1S(=O)(=O)N1CCCC(C(=O)NCc2ccco2)C1 (configuration not stated) | 15% (inactive) |
| Cc1ccc(Cc2nc(-c3cccc(C)c3)no2)cc1 | -53.9% (inactive) |
| CSCC[C@H](NC(=O)NCCc1ccc(F)cc1)C(=O)O | -3.2% (inactive) |
| Cn1c(=O)c2c(nc(SCC(=O)Nc3ccccc3N3CCCCC3)n2C)n(C)c1=O | -2.8% (inactive) |
| CCCC(CCC(=O)OC)(C(=O)OCC)c1csc(N)n1 (configuration not stated) | -13.3% (inactive) |
| CCCCCCOC(=O)NCC(O)c1ccccc1 (configuration not stated) | -52.5% (inactive) |
| COc1cc2cc(CN(CCN3CCCC3)C(=O)Nc3ccccc3Cl)c(=O)[nH]c2cc1OC | 8.5% (inactive) |
| Cc1cc2nc(-c3ccc(NC(=O)c4cccnc4)cc3)oc2cc1C | -54.8% (inactive) |
| CCCOc1ccc(/C(O)=C2/C(=O)C(=O)N(CCN(C)C)C2c2ccc(OC)c(OC)c2)cc1 (configuration not stated) | -2.4% (inactive) |
| O=C(CSCc1cccs1)N1CCCC1 | -60.5% (inactive) |
| Fc1ccc2nc(Nc3nc4c(s3)CCCC4)sc2c1 | -90% (inactive) |
| CCOc1ccc(-c2nnc(-c3ccco3)o2)cc1 | 48% (active) |
| CCCOc1ccccc1C(=O)NCCCC(=O)O | -3.2% (inactive) |
| Cc1nnc(SCC(=O)N(C(C)C)C(C)C)nc1C | 3.3% (inactive) |
| COc1ccccc1Oc1ccc(S(=O)(=O)Nc2cccnc2)cc1 | 13.8% (inactive) |
| COC(=O)c1cc(C(=O)CSc2nc(C)cc(C)n2)ccc1O | 11.2% (inactive) |
| O=C(NCc1ccco1)c1cc2sccc2n1Cc1ccc(F)cc1 | 11% (inactive) |
| Cc1cc(NC(=O)CCC(=O)N(c2ccccc2)C(C(=O)NC2CCCC2)c2ccncc2)no1 (configuration not stated) | -9.4% (inactive) |
| Cc1cnc(NC(=O)CSc2nnc(-c3ccccc3)n2Cc2ccccc2)s1 | 13.7% (inactive) |
| COc1cccc2sc(Nc3nc(C)c(C(C)=O)s3)nc12 | -109% (inactive) |
| COc1ccc(N2C(=O)CCC(C(=O)Nc3ccccn3)C2c2ccc(OC)c(OC)c2)cc1 (configuration not stated) | -11% (inactive) |
| CC1=C(C(=O)OCc2ccccc2)C(c2ccco2)n2ncnc2N1 (configuration not stated) | 14.7% (inactive) |
| CC(=O)c1c(N2CCOCC2)nc(=S)n(Cc2ccccc2)c1C | 4.9% (inactive) |
| Cn1c(-c2ccco2)nc2cc3ccccc3cc21 | 54.3% (active) |

| SMILES | inhibition |
| --- | --- |
| COc1ccccc1Nc1ncnc2c1oc1ccccc12 | -91.8% (inactive) |
| Nc1ncc(-c2cc3ccccc3oc2=O)s1 | -79.3% (inactive) |
| COc1ccc(C(CC(=O)O)NC(=O)Cc2ccccc2)cc1 (configuration not stated) | 10.8% (inactive) |
| CC1CN(C2CCCCC2)c2nc3c(c(=O)n(C)c(=O)n3C)n2C1 (configuration not stated) | -1.7% (inactive) |
| CC[C@]1(O)C[C@@H]2CN(CCc3c([nH]c4ccccc34)[C@@](C(=O)OC)(c3cc4c(cc3OC)N(C)[C@H]3[C@@](O)(C(=O)OC)[C@H](OC(C)=O)[C@]5(CC)C=CCN6CC[C@]43[C@@H]65)C2)C1 | 73.1% (active) |
| COc1ccc(N2C(=O)C3CCCN3C2c2cc(OC)c(OC)cc2OC)cc1 (configuration not stated) | 2.8% (inactive) |
| Cc1cccc(NC(=O)c2ccc3ccccc3n2)n1 | -98.6% (inactive) |
| Fc1cc(F)c2nc(N3CCOCC3)sc2c1 | -52.6% (inactive) |
| COc1ccc(-c2cc(C(=O)NC(C(=O)O)C(C)C)c(C)o2)cc1OC (configuration not stated) | -56.5% (inactive) |
| CS(=O)(=O)c1ccc2nc(NC(=O)CN3CCCCCC3)sc2c1 | 3.7% (inactive) |
| Cc1cccc(NC(=O)CSC(N)=O)c1C | 9.5% (inactive) |
| CC(C)OCCCNc1ncnc2c1[nH]c1ccc(F)cc12 | 84.1% (active) |
| Cc1ccc(OCC(=O)Nc2ccc(-c3nnc(-c4ccco4)o3)cc2)cc1 | -65.5% (inactive) |
| CCOC(=O)c1c(C(C#N)C#N)cc(C)nc1C | -2.3% (inactive) |
| CC(C)C(=O)Nc1cccc(C(=O)Nc2ccc3c(c2)OCO3)c1 | -55% (inactive) |
| CCCC(=O)C1=C(N(C)c2ccccc2)CC(C)(C)C(C(=O)OC)C1=O (configuration not stated) | -2.3% (inactive) |
| O=C(NCc1ccccn1)Nc1ccc(F)cc1 | -14.7% (inactive) |
| COc1cccc(CN2C(=O)CCC2(C)C(=O)NC2CCCCCC2)c1 (configuration not stated) | -6.9% (inactive) |
| O=C1CCC(Cc2ccccc2)N1 (configuration not stated) | 7.6% (inactive) |
| Cn1c(=O)c2c(nc(SCCNS(=O)(=O)c3ccccc3)n2C)n(C)c1=O | 13.3% (inactive) |
| COc1ccc(CCNC(=O)CSc2nc(C)nc3c2oc2ccccc23)cc1OC | -27.3% (inactive) |
| O=C(CS(=O)(=O)c1cn(Cc2cccc(F)c2)c2ccccc12)N1CCCCC1 | -5.4% (inactive) |
| COc1ccc(N2CCN(CCNC(=O)CCN3C(=O)COc4ccccc43)CC2)cc1 | 11.5% (inactive) |
| CC(C)(C)NC(=O)Cn1nnc(-c2ccccc2Cl)n1 | -50% (inactive) |
| O=C(Nc1ccc(Cl)cc1)c1ccsn1 | -73.5% (inactive) |

| SMILES | inhibition |
| --- | --- |
| COC(=O)c1ccc(NC(=O)C(C)N2C(=O)c3ccccc3C2=O)cc1 (configuration not stated) | -11.5% (inactive) |
| CC(C)C(c1nnnn1Cc1ccccc1)N1CCC(C(N)=O)CC1 (configuration not stated) | 7.4% (inactive) |
| COc1ccc(OCCCC(=O)Nc2nnc(C3CCCO3)s2)cc1 (configuration not stated) | -1.2% (inactive) |
| Cc1cccc(CC(=O)Nc2c3c(nn2-c2cccc(Cl)c2)CS(=O)C3)c1 (configuration not stated) | 13.6% (inactive) |
| O=S(=O)(Nc1ccc2nc(-c3ccco3)[nH]c2c1)c1ccccc1 | -53.5% (inactive) |
| O=C(OCC(=O)c1cccs1)C1=COCCO1 | -24.5% (inactive) |
| COc1ccccc1NC(=O)CSc1nnc(Cc2cccn2C)n1-c1ccc(F)cc1 | 16.2% (inactive) |
| N/C(=N\c1nc2ccccc2o1)NC(=O)C(Cc1ccccc1)N1C(=O)c2ccccc2C1=O (configuration not stated) | 0.7% (inactive) |
| CC(C)(C)NC(=O)C(c1ccco1)N(Cc1ccc2c(c1)OCO2)C(=O)Cn1nnc2ccccc21 (configuration not stated) | -8.6% (inactive) |
| Cc1nnc(SCC(=O)NCc2cccs2)[nH]c1=O | 13.6% (inactive) |
| O=C(CN1C(=O)COc2ccccc21)Nc1ccc(F)cc1 | 8.5% (inactive) |
| COC(=O)c1ccc(NCC(=O)c2ccccc2)cc1 | -68.7% (inactive) |
| CC(=O)c1c(N2CCOCC2)nc(=S)n(-c2cc(C)ccc2C)c1C | -0.4% (inactive) |
| COc1ccccc1N1CC(O)=C(c2nc3ccccc3s2)C1=N | -13.3% (inactive) |
| N#Cc1ccc(OCCN2C(=O)NC3(CCSC3)C2=O)cc1 (configuration not stated) | -12.8% (inactive) |
| Cc1cc(C)c(NC(=O)CS(=O)CC(=O)Nc2cccnc2)c(C)c1 (configuration not stated) | 2.2% (inactive) |
| COC(=O)c1ccccc1NC(=O)C1CCN(S(=O)(=O)c2cc(OC)ccc2OC)CC1 | 4.4% (inactive) |
| COc1cccc(N(CC(=O)NC2CCCC2)C(=O)Cn2nnc(-c3ccc(C)cc3)n2)c1 | -13.3% (inactive) |
| COc1ccc(-c2cn3ccsc3n2)cc1 | -53.3% (inactive) |
| Fc1ccc2[nH]c3c(N4CCSCC4)ncnc3c2c1 | 58.1% (active) |
| O=C(NCc1ccccc1)C1C(=O)N(Cc2ccccc2)C(=O)C1C1(O)CCCC1 (configuration not stated) | 4.4% (inactive) |
| CC1CN(c2cc(=O)n(Cc3ccc(F)cc3)c(=O)[nH]2)CC(C)O1 (configuration not stated) | -7.1% (inactive) |
| O=C(CSc1nnc2ccccn12)c1ccccc1 | -55.3% (inactive) |
| Clc1ccc(Cc2nnc(-c3cccs3)o2)cc1 | -59.5% (inactive) |
| C/C(=N\O)C1(C)N(O)C(C)(C)C(c2ccc(Br)cc2)=[N+]1[O-] (configuration not stated) | 8.5% (inactive) |

| SMILES | inhibition |
| --- | --- |
| CCC(=O)Oc1cccc(C(=O)Nc2ccc(-c3nnc(-c4ccco4)o3)cc2)c1 | -79.8% (inactive) |
| CC(=O)OC(C(=O)NCCc1ccccc1)c1cccnc1 (configuration not stated) | 4.1% (inactive) |
| COc1ccccc1-c1cc(C(=O)N2CCCCC2)no1 | -82.1% (inactive) |
| O=C(NCc1cn2ccsc2n1)Nc1ccc(Cl)cc1 | 1.7% (inactive) |
| c1ccc(CSc2nnc(-c3ccco3)n2Cc2ccccc2)cc1 | -76% (inactive) |
| COc1ccc(C2=NOC(C(=O)NCc3ccco3)C2)cc1OC (configuration not stated) | -23.3% (inactive) |
| O=C(COc1ccc(Cl)cc1)Nc1ccccc1CO | -29% (inactive) |
| O=C(Nc1ccc(-c2nnc(-c3ccccc3)o2)cc1)C1CCCO1 (configuration not stated) | -65.9% (inactive) |
| OCCCNC(c1ccccc1)c1ccc(O)cc1 (configuration not stated) | -6.6% (inactive) |
| O=C(C1CCN(S(=O)(=O)c2cnc[nH]2)CC1)N1CCN(Cc2ccc3c(c2)OCO3)CC1 | 6.1% (inactive) |
| CCOc1cc(C(=O)N2CCc3cc(OC)c(OC)cc3C2)ccc1OC(F)F | 77.3% (active) |
| Cn1c(=O)c2cn(-c3cccc4ccccc34)cc2n(C)c1=O | -21.5% (inactive) |
| O=C(NCCc1ccc(Cl)cc1)C1CC(=O)N(C2CCCCC2)C1 (configuration not stated) | -13.3% (inactive) |
| O=C(O)C1CCCN(S(=O)(=O)c2cccc3cccnc23)C1 (configuration not stated) | -5.7% (inactive) |
| CCCNC(=O)C1CC(=O)N(c2ccc(OCC(=O)Nc3cccc(C)c3C)cc2)C1 (configuration not stated) | -1% (inactive) |
| COC(=O)c1ccc(NC(=O)c2ccco2)cc1 | -85.3% (inactive) |
| COc1cccc(-c2nc3n(n2)C(c2ccccc2Cl)C(C(N)=O)=C(C)N3)c1 (configuration not stated) | 17.2% (inactive) |
| Cc1ccsc1C(=O)OCC(=O)c1cc(C)n(CC2CCCO2)c1C (configuration not stated) | 80.5% (active) |
| O=C(c1cnn2ccccc12)N1CCc2ccccc21 | -111% (inactive) |
| CC[C@H]1CN2CCc3cc(OC)c(OC)cc3[C@@H]2C[C@@H]1C[C@H]1NCCc2cc(OC)c(OC)cc21 | 96% (active) |
| CC(C)(CNCC(O)c1ccccc1)N1CCOCC1 (configuration not stated) | -12.6% (inactive) |
| COc1ccc(-c2nc(-c3ccccc3)no2)c(OC)c1 | 82.9% (active) |
